Data on 21 compounds can be found in paper PMC11062922 (Nature Chemical Biology, 2023).

What all share (parameters): species or system human, MV4-11 + K-562 + COLO205 + SK-N-BE2 + OVCAR-8
In assay [1] the test system is PIM2. Particulars: read-out: apparent Kd; compound concentrations: 100 nM and 1000 nM (sheet 'Samples'), CATDS: 0.11675722362862; n = 1.
Assay [2] has as its system PKN3. Particulars: read-out: apparent Kd, compound concentrations: 100 nM and 1000 nM (sheet 'Samples'), n = 1.
Assay [3] concerns LIMK1. Particulars: read-out: apparent Kd, n = 1.
Assay [4] deals with ERBB3. Particulars: read-out: apparent Kd, compound concentrations: 100 nM and 1000 nM (sheet 'Samples'), n = 1.
The test system of assay [5] is STK10. Particulars: read-out: apparent Kd; compound concentrations:100 nM and 1000 nM (sheet 'Samples'); n = 1.
Assay [6] concerns CDK7. Particulars: read-out: apparent Kd; compound concentrations:100 nM and 1000 nM (sheet 'Samples'); n = 1.
The subject of assay [7] is ERCC2. Particulars: read-out: apparent Kd, n = 1.
For assay [8], the system named is MAPK10. Particulars: read-out: apparent Kd, n = 1.
For assay [9], the system named is EPHB3. Particulars: read-out: apparent Kd; compound concentrations: 100 nM and 1000 nM (sheet 'Samples'), CATDS: 6.3203902610818402E-2; n = 1.
Assay [10] relates to ADCK3. Particulars: read-out: apparent Kd, compound concentrations: 100 nM and 1000 nM (sheet 'Samples'), n = 1.
The subject of assay [11] is CSNK1A1. Particulars: read-out: apparent Kd; compound concentrations:100 nM and 1000 nM (sheet 'Samples'); n = 1.
For assay [12], the system named is MAPK11. Particulars: read-out: apparent Kd, n = 1.
Assay [13] has as its system CDK4. Particulars: read-out: apparent Kd, n = 1.
The test system of assay [14] is SIK3. Particulars: read-out: apparent Kd; compound concentrations: 100 nM and 1000 nM (sheet 'Samples'), CATDS: 1.4935731096458E-2; n = 1.
The subject of assay [15] is NUAK1. Particulars: read-out: apparent Kd; compound concentrations:100 nM and 1000 nM (sheet 'Samples'); n = 1.
Assay [16] has as its system AURKA. Particulars: read-out: apparent Kd, n = 1.
The subject of assay [17] is SYK. Particulars: read-out: apparent Kd, n = 1.
The subject of assay [18] is TAOK1. Particulars: read-out: apparent Kd; compound concentrations:100 nM and 1000 nM (sheet 'Samples'); n = 1.
[19] abbreviates: compound concentrations:100 nM and 1000 nM (sheet 'Samples').

Read-outs that look alike come from different tables or passages of the source.

Regarding `COc1ccc(-c2nc3n(c2-c2ccncc2)CCC3)cc1.COc1ccc(-c2nc3n(c2-c2ccncc2)CCC3)cc1.O=S(=O)(O)O.O=S(=O)(O)O` [SKF-104493-B2], the potency estimated from few doses in assay [1] is 1570 nM; in assay [2] (CATDS: 0.15312963325727599) it was 911 nM.
As for `CC(=O)N1CCN(c2ccc(Nc3nccc(-c4sc(C(C)C)nc4-c4cccc(NS(=O)(=O)c5cccc(Cl)c5)c4)n3)cn2)CC1` [GSK1660437A], the potency estimated from few doses in [3] (compound concentrations: 100 nM and 1000 nM (sheet 'Samples'), CATDS: 8.9017548853229503E-2) is 288 nM.
On to `CC(C)c1nc(-c2cccc(NS(=O)(=O)c3c(F)cccc3F)c2F)c(-c2ccnc(Nc3ccc(N4CCOCC4)nc3)n2)s1` [GSK2008607A], for which, in assay [3] (compound concentrations: 100 nM and 1000 nM (sheet 'Samples'), CATDS: 3.4604855317968697E-2), the potency estimated from few doses was 358 nM.
Consider `N#Cc1cnc2cc(-c3cnc(CNCCN4CCOCC4)s3)ccc2c1Nc1ccc(Oc2ccccc2)cc1` [GW664114X], for which, in [4] (CATDS: 9.1270292154097404E-2), the potency estimated from few doses was 245 nM.
Take `COc1cc2ncn(-c3cc(OCc4ccncc4)c(C(N)=O)s3)c2cc1OC` [GSK336313A]: in assay [5], the potency estimated from few doses is 1930 nM.
As for `Cl.Cn1c(=O)c(Cc2ccc(F)cc2F)cc2cnc(NC3CCOCC3)nc21` [RO3308757-001], the potency estimated from few doses is 331 nM in [6], 239 nM in assay [7] (setting [19]) and 886 nM in assay [8] (setting [19]).
On to `Cc1ccc(O)cc1Nc1ccnc2ccc(C(C)(C)C)cc12` [GW856805X], for which the potency estimated from few doses in assay [9] was 31.7 nM.
On to `CS(=O)(=O)c1ccc(-c2cnc(N)c(C(=O)Nc3ccccc3)n2)cc1` [VE-821], for which the potency estimated from few doses in assay [10] (CATDS: 0.149033723356022) was 1370 nM.
Consider `CNc1nccc(-c2c(-c3ccc(F)cc3)ncn2C2CCN(C)CC2)n1` [SB-222903], for which the potency estimated from few doses is 139 nM in [11], 976 nM in [8] (setting [19]) and 1080 nM in assay [12] (setting [19]).
`CC(C)c1nc(-c2cccc(NS(=O)(=O)c3c(F)cccc3F)c2)c(-c2ccnc(Nc3ccc(N4CCOCC4)nc3)n2)s1.Cl` [GSK1723980B]: the potency estimated from few doses was 1810 nM in assay [13] (compound concentrations: 100 nM and 1000 nM (sheet 'Samples'), CATDS: 1.44710084593789E-2); 36.9 nM in [3] (compound concentrations: 100 nM and 1000 nM (sheet 'Samples'), CATDS: 8.5923205073472897E-2); 1520 nM in assay [14].
Take `N#Cc1cccc(Nc2nccc(-c3cnn4ncccc34)n2)c1` [GW778894X]: the potency estimated from few doses in [13] (setting [19]) was 1830 nM; in [6], 373 nM; in assay [11] it was 731 nM; in assay [7] (setting [19]), 780 nM; in assay [15] it was 792 nM.
For `CN1CCN(c2ccc(Nc3nc(N)c(C(=O)c4ccc5c(c4)OCCO5)s3)cc2)CC1` [RO0505124-000], the potency estimated from few doses in [10] (CATDS: 0.21536092464867401) was 935 nM.
Regarding `O=S(=O)(CCOCc1ccc(-c2ccc3ncnc(Nc4ccc(OCc5cccc(F)c5)c(Cl)c4)c3c2)o1)c1ccccc1` [GW615311X], the potency estimated from few doses in assay [16] (compound concentrations: 100 nM and 1000 nM (sheet 'Samples'), CATDS: 3.2222679542607199E-2) was 1020 nM; in assay [3] (compound concentrations: 100 nM and 1000 nM (sheet 'Samples'), CATDS: 2.6639361665983699E-2), 1500 nM; in assay [8] (compound concentrations: 100 nM and 1000 nM (sheet 'Samples'), CATDS: 3.14341615066977E-2), 1070 nM; in assay [12] (compound concentrations: 100 nM and 1000 nM (sheet 'Samples'), CATDS: 2.56124612703456E-2), 1650 nM; in assay [2] (CATDS: 2.28065209428794E-2) it was 2200 nM; in assay [17] (compound concentrations: 100 nM and 1000 nM (sheet 'Samples'), CATDS: 2.2434221169995199E-2), 2300 nM.
Consider `CS(=O)(=O)Cc1ccc(Nc2nccc(-c3c(-c4cccc(NC(=O)c5c(F)cccc5F)c4)nn4ccccc34)n2)cc1` [GSK323543A], for which the potency estimated from few doses in [7] (compound concentrations: 100 nM and 1000 nM (sheet 'Samples'), CATDS: 6.1110797752593003E-2) is 1570 nM.
Take `COc1cc2nccc(Nc3ccc(Oc4ccccc4)cc3)c2cc1OC.Cl` [GI261656A]: the potency estimated from few doses in assay [4] (CATDS: 4.9978680002658399E-2) is 623 nM.
Take `COc1cc2ncn(-c3cc(OCc4cccs4)c(C(N)=O)s3)c2cc1OC` [GSK312948A]: the potency estimated from few doses in [5] was 109 nM.
As to `O=S(=O)(c1ccc(-c2ccnc3[nH]ccc23)cc1)N1CCCC1` [GSK846226A], the potency estimated from few doses in assay [18] is 1690 nM.
`Nc1nc(N)c2nc(-c3ccccc3)[nH]c2n1` [SKF-12778]: the potency estimated from few doses in assay [16] (setting [19]) was 1110 nM; in assay [11] it was 972 nM; in [8] (setting [19]), 925 nM; in assay [17] (setting [19]) it was 1850 nM.
Take `COc1cccc(-n2cnc3c(N/N=C/c4ccncc4)ncnc32)c1` [GW813360X]: the potency estimated from few doses in [4] (CATDS: 0.18333833775407599) was 961 nM.
As for `CC(C)c1nc(-c2ccc(F)c(NS(=O)(=O)c3c(F)cccc3F)c2)c(-c2ccnc(Nc3ccc(N4CCOCC4)nc3)n2)s1` [GSK1804250A], in [3] (setting [19]), the potency estimated from few doses was 125 nM.
For `CN1CCN(Cc2ccc(NC(=O)Nc3ccc(N(C)c4ccnc(Nc5ccc(CS(C)(=O)=O)cc5)n4)cc3)cc2)CC1.Cl` [GW827654A], the potency estimated from few doses in assay [16] (compound concentrations: 100 nM and 1000 nM (sheet 'Samples'), CATDS: 6.4898936627914502E-2) was 288 nM.
